One assay concerns the target Hexose transporter 1 (Plasmodium falciparum) (UniProt O97467). Kind of assay: ST_JUDE_LEISH: Cytotoxicity at 2uM final concentration against transgenic Leishmania Mexicana promastigotes LmPfHT that are glucose transport deficient and complemented with the Plasmodium falciparum hexose transporter. Activity is measured by DNA content using SYBR green in vitro. It is filed as functional.
Turning to `Cc1cccc2nc(-c3cccc(-c4cccc(CNC(C)C)c4)c3)[nH]c12`, the inhibition worked out at 0.85%.

On to `CCOc1ccc(C(=O)Nc2nonc2-c2ccc(OC)c(OC)c2)cc1`, for which the inhibition came out at 1.82%.

For the compound `OCC1CCN(Cc2cccc(-c3ccc(-c4nc5cc(C(F)(F)F)ccc5[nH]4)cc3)c2)CC1`, the inhibition was 0.48%.

As to `CCc1c[nH]c2c(N3CCCCS3(=O)=O)cc(C(=O)N[C@@H](Cc3ccccc3)[C@H](O)CNCc3cccc(OC)c3)cc12`, the inhibition is -0.07%.

Take `CCCCCCc1cc(OC)c(OC)cc1C(C)Nc1ccnc2cc(Cl)ccc12` (stereo not given): the inhibition was found to be 5.09%.

In the case of `Cc1cc(N[C@@H](Cc2ccccc2)C(=O)NC2CCCC2)nc(NCC2CCCCC2)n1`, the inhibition worked out at 3.67%.

For `O=C(Nc1cccc(CN2CCCN(Cc3ccc(O)cc3)CC2)c1)c1ccc(Cl)c(Cl)c1`, the inhibition amounted to 11%.

Regarding `O=S(=O)(NCCN1CCCC1)c1ccc(-c2cccc(CNCc3ccsc3)c2)s1`, the inhibition was 2.42%.

In the case of `Cc1[nH]c(C)c(-c2ccc(-c3ccc(F)cc3)nc2)c(=O)c1Br`, the inhibition amounted to 1.82%.

Regarding `O=C(NCCc1ccc(O)cc1)n1c2ccccc2c2ccccc21`, the inhibition turned out to be 4.05%.

For `COc1ccccc1N1CCN(CCCCNC(=O)c2ccc(NC(=O)c3cc(Cl)cc(Cl)c3)cc2)CC1`, the inhibition came out at 3.24%.

As for `CCOC(=O)CCCCCNC[C@H](O)c1ccccc1`, the inhibition was -0.8%.

Consider `CCOC(=O)c1ccc(NC(=O)Nc2ccc(-c3cccc(-c4nc5cccc(C)c5[nH]4)c3)cc2)cc1`, for which the inhibition was -0.4%.

On to `Cc1cc(NC(=O)c2cc(S(=O)(=O)N3CCCCC3)ccc2C)no1`, for which the inhibition turned out to be 4.4%.

For the compound `COc1ccc(NC(=O)[C@H](Cc2ccccc2)Nc2cc(C)nc(Nc3ccccc3)n2)cc1`, the inhibition came to 14.5%.

Regarding `O=C(CCCCCNC(=O)c1ccc(O)c(-c2cccc(C(F)(F)F)c2)c1)NCCN1CCCCC1`, the inhibition stood at 4.36%.

As for `O=C(NC1CCN(CCC[C@]2(c3ccc(Cl)c(Cl)c3)CCCN(C(=O)c3ccccc3)C2)CC1)c1ccc(Cl)cc1`, the inhibition was -1.27%.

For the compound `O=C(C=Cc1ccc(Cl)c(Cl)c1)NCCCCCN1CCC(CCCNC(=O)c2sc3ccccc3c2Cl)CC1`, the inhibition is 0.72%.

As to `CCc1c(CCNCCCCCCNCc2ccc3c(c2CC)OCO3)ccc(OC)c1OC`, the inhibition worked out at 0.77%.

In the case of `COc1ccc(CNC2Cc3ccccc3C2)cc1-c1ccc(S(=O)(=O)NCc2ccccc2)s1`, the inhibition amounted to 4.6%.

`Cc1ccc(N2C(N)=NC(N)=NC2(C)C)cc1`: the inhibition was 2.98%.

For the compound `CC(C)(C)Oc1ccc(C[C@@H]2NC3(C(=O)N(Cc4ccc(Cl)c(Cl)c4)c4ccccc43)C3C(=O)N(c4ccc(Br)cc4)C(=O)C32)cc1` (stereo not given in full), the inhibition is 4.73%.

With `COc1ccc(C(=O)N2CCN(c3ccc([N+](=O)[O-])c(NC4CC4)c3)CC2)cc1Br`, the inhibition was 14.1%.

On to `Cc1cc(-c2cccc3c(C(=O)N4CCc5cc6nccc(N7CCN8CCC[C@H]8C7)c6cc54)cccc23)cc(C)n1`, for which the inhibition is -1.7%.

Take `Clc1ccc(Nc2nc(NCc3ccccc3)nc(N/N=C/c3ccccn3)n2)cc1`: the inhibition stood at 83.5%.

`O=C(c1ccc(OCCn2ccnc2)cc1)N1CCC(c2ccc(Br)cc2)C1` (stereo not given): the inhibition came to 3.01%.

`CC(C)(C)CCN1CCC(CNC(=O)c2cc(-c3cccc(C(F)(F)F)c3)cs2)C1` (stereo not given): the inhibition was found to be 2.95%.

For `CC(=Nc1ccc(Cl)c(Cl)c1)N(C)C`, the inhibition came to 0.54%.

In the case of `FC(F)(F)c1ccc2[nH]c(-c3cccc(-c4ccc(CNCc5cnn(-c6ccccc6)n5)cc4)c3)nc2c1`, the inhibition stood at 0.61%.

Regarding `O=C(NCC1CCC(CNCCCc2ccccc2)CC1)c1cc(Cl)cc(Cl)c1` (stereo not given), the inhibition worked out at 0.53%.

As to `COc1ccc2nccc([C@@H](O)CN3CCC(NCc4cc5ccccn5n4)CC3)c2c1`, the inhibition worked out at 4.49%.

Consider `CCn1c(SCC(=O)Nc2cc(C(F)(F)F)ccc2Cl)nc2ccccc2c1=O`, for which the inhibition stood at 3.62%.

In the case of `CCNc1cc(C(=O)N[C@@H](Cc2ccccc2)[C@H](O)CN[C@@H](C)c2cccc(OC)c2)cc(N2CCCC2=O)c1`, the inhibition was 2.81%.

For `Cc1cnc(C(=O)Nc2ccc(-c3cccc(-c4nc5ccccc5[nH]4)c3)cc2)cn1`, the inhibition came out at 1.94%.

As to `CCC(=O)Nc1ccc(C(O)CN2CCC3(C=Cc4ccccc4O3)CC2)cc1` (stereo not given), the inhibition was found to be 2.65%.

As to `Cc1nc(N)nc(N)c1OCc1cccc2ccccc12`, the inhibition worked out at 1.33%.

In the case of `CCc1ccc(CNCC(CCNc2cc(=O)c3ccccc3[nH]2)NCc2cc(Br)cc(Br)c2)o1` (stereo not given), the inhibition came to 1.71%.

Turning to `OCCN1CCN(Cc2cccc(-c3ccc(-c4nc5cc(C(F)(F)F)ccc5[nH]4)cc3)c2)CC1`, the inhibition was 3.3%.

As to `COc1ccc(-c2ccccc2CNC2Cc3ccccc3C2)cc1S(=O)(=O)NCCN1CCCC1`, the inhibition was 0.5%.

For the compound `Cc1cc(C)c(NC(=O)NC2CCN(CCCCCNC(=O)/C=C/c3ccc(Cl)c(Cl)c3)C2)c(C)c1` (stereo not given), the inhibition turned out to be 2.36%.

The next assay concerns the target Glucose transporter (Leishmania mexicana) (UniProt O61059). The experiment in a line: ST_JUDE_LEISH: Cytotoxicity at 2uM final concentration against transgenic Leishmania Mexicana promastigotes LmGT2 that are glucose transport deficient and complemented with the L. Mexicana glucose transporter 2. Activity is measured by DNA content using SYBR green in vitro. It is filed as functional.
On to `Cc1cccc2nc(-c3cccc(-c4cccc(CNC(C)C)c4)c3)[nH]c12`, for which the inhibition was determined as 0.35%.

On to `CCOc1ccc(C(=O)Nc2nonc2-c2ccc(OC)c(OC)c2)cc1`, for which the inhibition was determined as 0.47%.

Consider `OCC1CCN(Cc2cccc(-c3ccc(-c4nc5cc(C(F)(F)F)ccc5[nH]4)cc3)c2)CC1`, for which the inhibition came to 1.4%.

Consider `CCc1c[nH]c2c(N3CCCCS3(=O)=O)cc(C(=O)N[C@@H](Cc3ccccc3)[C@H](O)CNCc3cccc(OC)c3)cc12`, for which the inhibition was -0.23%.

With `CCCCCCc1cc(OC)c(OC)cc1C(C)Nc1ccnc2cc(Cl)ccc12` (stereo not given), the inhibition was 0.14%.

`Cc1cc(N[C@@H](Cc2ccccc2)C(=O)NC2CCCC2)nc(NCC2CCCCC2)n1`: the inhibition was found to be 0.45%.

Regarding `O=C(Nc1cccc(CN2CCCN(Cc3ccc(O)cc3)CC2)c1)c1ccc(Cl)c(Cl)c1`, the inhibition is 5.2%.

For `O=S(=O)(NCCN1CCCC1)c1ccc(-c2cccc(CNCc3ccsc3)c2)s1`, the inhibition was -1.72%.

As for `Cc1[nH]c(C)c(-c2ccc(-c3ccc(F)cc3)nc2)c(=O)c1Br`, the inhibition came out at 1.04%.

In the case of `O=C(NCCc1ccc(O)cc1)n1c2ccccc2c2ccccc21`, the inhibition is 1.38%.

`COc1ccccc1N1CCN(CCCCNC(=O)c2ccc(NC(=O)c3cc(Cl)cc(Cl)c3)cc2)CC1`: the inhibition turned out to be 2.92%.

Regarding `CCOC(=O)CCCCCNC[C@H](O)c1ccccc1`, the inhibition was -2.14%.

For `CCOC(=O)c1ccc(NC(=O)Nc2ccc(-c3cccc(-c4nc5cccc(C)c5[nH]4)c3)cc2)cc1`, the inhibition was -0.76%.

In the case of `Cc1cc(NC(=O)c2cc(S(=O)(=O)N3CCCCC3)ccc2C)no1`, the inhibition stood at 2.15%.

In the case of `COc1ccc(NC(=O)[C@H](Cc2ccccc2)Nc2cc(C)nc(Nc3ccccc3)n2)cc1`, the inhibition is 10.4%.

On to `O=C(CCCCCNC(=O)c1ccc(O)c(-c2cccc(C(F)(F)F)c2)c1)NCCN1CCCCC1`, for which the inhibition was determined as 0.5%.

Consider `O=C(NC1CCN(CCC[C@]2(c3ccc(Cl)c(Cl)c3)CCCN(C(=O)c3ccccc3)C2)CC1)c1ccc(Cl)cc1`, for which the inhibition is -2.33%.

As to `O=C(C=Cc1ccc(Cl)c(Cl)c1)NCCCCCN1CCC(CCCNC(=O)c2sc3ccccc3c2Cl)CC1`, the inhibition is 1.61%.

Turning to `CCc1c(CCNCCCCCCNCc2ccc3c(c2CC)OCO3)ccc(OC)c1OC`, the inhibition turned out to be 4.01%.

For the compound `COc1ccc(CNC2Cc3ccccc3C2)cc1-c1ccc(S(=O)(=O)NCc2ccccc2)s1`, the inhibition was determined as 4.36%.

`Cc1ccc(N2C(N)=NC(N)=NC2(C)C)cc1`: the inhibition was determined as 2.39%.

Consider `CC(C)(C)Oc1ccc(C[C@@H]2NC3(C(=O)N(Cc4ccc(Cl)c(Cl)c4)c4ccccc43)C3C(=O)N(c4ccc(Br)cc4)C(=O)C32)cc1` (stereo not given in full), for which the inhibition stood at 2.5%.

In the case of `COc1ccc(C(=O)N2CCN(c3ccc([N+](=O)[O-])c(NC4CC4)c3)CC2)cc1Br`, the inhibition was 12.6%.

On to `Cc1cc(-c2cccc3c(C(=O)N4CCc5cc6nccc(N7CCN8CCC[C@H]8C7)c6cc54)cccc23)cc(C)n1`, for which the inhibition came out at 2.83%.

For the compound `Clc1ccc(Nc2nc(NCc3ccccc3)nc(N/N=C/c3ccccn3)n2)cc1`, the inhibition came out at 77.6%.

In the case of `O=C(c1ccc(OCCn2ccnc2)cc1)N1CCC(c2ccc(Br)cc2)C1` (stereo not given), the inhibition was found to be 0.49%.

Take `CC(C)(C)CCN1CCC(CNC(=O)c2cc(-c3cccc(C(F)(F)F)c3)cs2)C1` (stereo not given): the inhibition was -0.8%.

On to `CC(=Nc1ccc(Cl)c(Cl)c1)N(C)C`, for which the inhibition came to 0.02%.

Consider `FC(F)(F)c1ccc2[nH]c(-c3cccc(-c4ccc(CNCc5cnn(-c6ccccc6)n5)cc4)c3)nc2c1`, for which the inhibition was determined as 2.19%.

Take `O=C(NCC1CCC(CNCCCc2ccccc2)CC1)c1cc(Cl)cc(Cl)c1` (stereo not given): the inhibition is 1.72%.

Turning to `COc1ccc2nccc([C@@H](O)CN3CCC(NCc4cc5ccccn5n4)CC3)c2c1`, the inhibition is 4.75%.

In the case of `CCn1c(SCC(=O)Nc2cc(C(F)(F)F)ccc2Cl)nc2ccccc2c1=O`, the inhibition came out at 4.32%.

On to `CCNc1cc(C(=O)N[C@@H](Cc2ccccc2)[C@H](O)CN[C@@H](C)c2cccc(OC)c2)cc(N2CCCC2=O)c1`, for which the inhibition was 3.09%.

`Cc1cnc(C(=O)Nc2ccc(-c3cccc(-c4nc5ccccc5[nH]4)c3)cc2)cn1`: the inhibition was -0.57%.

Regarding `CCC(=O)Nc1ccc(C(O)CN2CCC3(C=Cc4ccccc4O3)CC2)cc1` (stereo not given), the inhibition is 1.63%.

As to `Cc1nc(N)nc(N)c1OCc1cccc2ccccc12`, the inhibition is -1.23%.

Take `CCc1ccc(CNCC(CCNc2cc(=O)c3ccccc3[nH]2)NCc2cc(Br)cc(Br)c2)o1` (stereo not given): the inhibition was -0.33%.

With `OCCN1CCN(Cc2cccc(-c3ccc(-c4nc5cc(C(F)(F)F)ccc5[nH]4)cc3)c2)CC1`, the inhibition stood at 2.62%.

For `COc1ccc(-c2ccccc2CNC2Cc3ccccc3C2)cc1S(=O)(=O)NCCN1CCCC1`, the inhibition came out at 2.53%.

For `Cc1cc(C)c(NC(=O)NC2CCN(CCCCCNC(=O)/C=C/c3ccc(Cl)c(Cl)c3)C2)c(C)c1` (stereo not given), the inhibition worked out at 2.29%.

In general, inhibition refers to the relative decrease from the control value, in per cent.
